Screening data from PubChem.
Pf Dd2 growth = blocks in vitro growth of P. falciparum Dd2; P. falciparum Dd2 growth, SYBR Green, 72 h; Potency, µM (titrated, usually from 28.9 µM), inactives show top-dose activity, negative = inhibition, hits mostly inhibitors; actives 4.3% (n = 120,000); active = well fitted inhibition curve with a large enough effect;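 note: plate controls were DMSO vehicle for no effect and reference drug for full effect; nearly all actives have a fitted effect of over 65% in size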
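Infected erythrocytes (Dd2, 0.3% parasitemia, 2.5% hematocrit final) are added to compound in RPMI-1640/Albumax II medium, grown 72 h at 37C in low oxygen, then lysed with saponin/Triton-X containing SYBR Green and read by fluorescence.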
The depositor's hits bear a star; i = inactive; [ ] = dose if it differs, or a comment. This is one part of a sample in which hits are shown more often than they occur. Potency is the fitted concentration of half-maximal effect.

SMILES	Pf Dd2 growth
O=C(CCC1CCN(c2cc(NC3CC3)ncn2)CC1)NCC1CC1	-25%
Cn1nnnc1SCCNCc1ccc(F)cc1	-15%
COc1ccc(F)cc1-c1cccc(COc2ccc3c(cnn3CC[S+](C)(=O)[O-])c2)c1	-29%
O=C(Nc1ccccc1)N1CCCC(c2nn(-c3ccccc3)c(=O)[nH]2)C1 (stereo not drawn)	-12%
CCc1ccc(NC(=O)Cn2c(-c3cnccn3)nc(C)c(C)c2=O)cc1	i
COc1cccc(Nc2cc(-c3cccs3)nc3c(C)noc23)c1	i
CCC(=O)NCC1c2cc(OC)c(OC)cc2CCN1C(=O)Nc1ccccc1 (stereo not drawn)	-5%
COc1ccc(NC(=O)CCC2CCCN(C(=O)c3csc(C(C)=O)c3)C2)cc1Cl (stereo not drawn)	i
O=C(O)c1[nH]ncc1CN1CCc2[nH]nc(-c3ccc(-c4ccccc4)cc3)c2C1	10%
COc1ccc(Nc2ncncc2-c2nc(-c3ccccc3)no2)cc1OC	i
Cn1c(-c2ccc(CN3CCc4[nH]cnc4C3C(=O)O)o2)nc2ccccc21 (stereo not drawn)	-10%
COCCCNC(=O)Cn1nc2c(cc1=O)CCCC2	-13%
Cc1ccc(CN2CCC(CNC(=O)Nc3ccc(C)c(C)c3)C2)cc1 (stereo not drawn)	-5%
C=CCOC(=O)C1=C(C)N(Cc2ccc(Br)cc2)C(=O)CC1c1ccccc1Cl (stereo not drawn)	-22%
O=C1CCN(C(=O)C2CCCCC2)CCCC(c2nc(-c3cccnc3)no2)CCN1 (stereo not drawn)	-13%
CC(C)Cc1cc(C(=O)NCC2(c3ccccc3F)CCCC2)on1	6%
COc1ccccc1CCC(=O)N1CCc2nn(C)c(=O)n2CC1	19%
COc1ccc(-c2cc(C[C@H]3CNCC[C@H]3CC(=O)NCc3ccc(OC)c(OC)c3)no2)cc1	i
COc1cc2c(cc1OC)C(CNC(=O)c1cccs1)N(C(=O)Nc1ccccc1F)CC2 (stereo not drawn)	i
CC12CN3CC(C)(CN(C1)C3c1ccc(OCc3ccccc3)cc1)C2=O (stereo not drawn)	23%
CCc1ccc(Cn2c(CNS(=O)(=O)c3ccc(C)c(C)c3)nc3cccnc32)cc1	-15%
COc1cccc(Cn2nnc3c(=O)[nH]c(C4CCCN(C(=O)c5ccc(C)cc5)C4)nc32)c1 (stereo not drawn)	10µM*
COc1ccc(NC(=O)c2ccco2)cc1NC(=O)c1c(OC)cccc1OC	8%
COc1ccc(CCNC(=O)Cn2cccc2-c2nc(-c3ccc4c(c3)OCO4)no2)cc1OC	0%
O=C1NCCCCCCN(C(=O)c2cnccn2)[C@H]2C[C@H](C(=O)N3CCc4ccccc4C3)C[C@@H]12	-3%
SMILES	Pf Dd2 growth
O=C1[C@@H]2C[C@@H](CN2Cc2cccc(Cl)c2)Oc2ccccc2N1CC1CC1	-11%[44.1 µM]
Cc1ccc(C(=O)N2CCC(OC3CCN(Cc4ccccc4)CC3)CC2)cc1	8.9µM*
OCC1CN(C2CCC2)CC12CCN(C1CCC1)CC2 (stereo not drawn)	1%
Cc1ccc(-n2c(/C=C/c3cc(Br)cs3)nc3ccccc3c2=O)cc1C	i
CCC(C)NC(=O)C(NC(=O)c1ccc(C)cc1)C1CCN(C(=O)C(C)C)CC1 (stereo not drawn)	-12%
CCOC(=O)CCNC(=O)N1CCc2c(nc3cc(-c4ccccc4)[nH]n3c2=O)C1	i
COc1ccc(-c2nc3c(c(=O)[nH]2)CCNC3)cc1	-10%
COc1cc(C(=O)NCc2c(C)noc2C)ccc1OC1CCN(C(C)=O)CC1	-8%
Cc1cc(OCCn2cc(C(=O)c3ccco3)c3ccccc32)ccc1Cl	1.1µM*
Cc1ccc(Cl)cc1NC(=O)c1oc2ccc(S(=O)(=O)N3CCCCCC3)cc2c1C	5%
CN1CCN(C(=O)C[C@@H]2CCNC[C@@H]2Cc2cc(-c3ccccc3)on2)CC1	i
COCCOCC(=O)N1CC[C@H]2C(=O)NCCCCCCN(Cc3ccncc3)[C@@H]2C1	10%
COc1ccc(-c2[nH]nc3nc(-c4cc(OC)c(OC)c(OC)c4)cc(C(=O)O)c23)cc1	-15%
COc1cccc(C(=O)Nc2c(C(=O)Nc3ccc(F)cc3)oc3ccccc23)c1OC	-21%
CCC(O)c1cc2n(n1)CCN(Cc1nnc(-c3cccc(F)c3)o1)C2 (stereo not drawn)	-14%
COc1ccc(-c2[nH]nc3ncc(C(=O)N(C)c4cccnc4)nc23)c(C)c1	i
COCCn1c(C)cnc1CC1CCCN(S(=O)(=O)c2cccc(F)c2)C1 (stereo not drawn)	8.9µM*
CN1[C@H](CO)C[C@H](CNC(=O)c2cn(CCN)nn2)[C@@H]1c1ccccc1F	11%
O=C(c1ccc(CSc2nc3ccncc3n2Cc2cccc(F)c2)cc1)N1CCCCCC1	8.9µM*
Cc1cnc(=O)[nH]c1SCC(=O)Nc1nc2ccccc2s1	8%
COCC1CN(C(C)=O)CC12CCN(C(=O)COc1cccc(C)c1)CC2 (stereo not drawn)	i
O=C1CCN(S(=O)(=O)c2ccccc2)CCCN(Cc2ccccc2)CCN1	8.9µM*
Cc1ccc2nc(N(Cc3cccnc3)C(=O)C3CCCCC3)sc2c1	2.5µM*
COCCNC(=O)CCCN1C(=O)COc2ccc(C(=O)COc3c(C)ccc(C)c3C)cc21	10µM*
O=C1CCN(C(=O)c2cc(C3CC3)[nH]n2)CCCCCCN1	5%
SMILES	Pf Dd2 growth
O=C(C1CCC1)N1CCC(C(=O)N2CC(Oc3ccccc3)C2)CC1	6%
O=C(O)[C@@H]1CN(Cc2ccccc2)C[C@@H]1C(=O)N1CCN(c2ccccn2)CC1	-8%
CC1(C)[C@H]2CC[C@@H](CNC(=O)c3cc(F)ccc3Br)[C@@H]1C2	-29%[44.1 µM]
O=c1cc(CN2CCCC(CCc3ccccc3C(F)(F)F)C2)[nH]c(=O)[nH]1 (stereo not drawn)	-12%
Cc1ccc(C)c(N2CCN(C(=O)c3cc(C)nc4c3c(C)nn4-c3ccccc3)CC2)c1	8.9µM*
Cc1ccc(C)c(N2CCN(C(=O)CCC(=O)Nc3ccc4nc(N5CCCCC5)cc(C)c4c3)CC2)c1	i
CCOc1ccc(NC(=O)c2c(NC(=O)c3ccccc3F)sc3c2CCC3)cc1	i
CCN1CCN(C2(C(=O)N3CCC(OC)CC3)Cc3ccccc3C2)CC1	i
Cc1cc(C)c2c(CC(=O)N3CCc4c(nc[nH]c4=O)C3)coc2c1C	-11%
CCOC(=O)c1ccc(N2C(=O)c3[nH]nc(-c4ccc(OCC)cc4)c3C2c2ccc(OC)cc2OC)cc1 (stereo not drawn)	7.9µM*
Cc1ccc(/C=C(\C#N)C(=O)Nc2cccc(Cl)c2)o1	-9%
CNC(=O)[C@@H]1CN(C(=O)c2conc2C)C[C@H]1COC	23%
CC1=C[C@@H](CNS(=O)(=O)c2ccccc2)[C@H](C(C)C)C[C@H]1CC(=O)NCc1ccc(C#N)cc1	4.5µM*
COc1ncccc1C(=O)N1CCc2onc(-c3cccc4ccccc34)c2C1	-20%
O=C1CCC2(CCCO2)CCN1Cc1ccc(C(F)(F)F)cc1 (stereo not drawn)	-9%
CCOC(=O)c1ccc(NC(=O)C2CCCN(c3cnccn3)C2)cc1 (stereo not drawn)	-11%
